The values below come from PubChem BioAssay (Tox21).

Results filed as inconclusive are left out. Activity calls are given as the source filed them. Unless noted, calls come from the whole dose curve; as a rule, active = well fitted curve in the direction sought with a large enough effect in the repeat runs; inconclusive = weak or mixed curves; inactive = no such curve, though single readings can be large; an effect the other way counts as inactive or inconclusive.

Test [1] in a line: qHTS assay to identify small molecule antagonists of the thyroid receptor (TR) signaling pathway (AID 743065). Note: nearly all actives have a fitted effect of over 55% in size. Note: potency is the fitted concentration of half-maximal effect. Put shortly: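 GH3.TRE-Luc rat pituitary cells (two TREs driving luciferase) were dosed with compound, then stimulated with 1 nM T3 (final) for 23.5 h at 37 C. ONE-Glo luminescence was the read-out, with CellTiter-Fluor fluorescence as the cytotoxicity counter-screen.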

In test [2] the test system is thyroid hormone receptor (rat, GH3 cells). Description: qHTS assay to identify small molecule agonists of the thyroid receptor (TR) signaling pathway (AID 743066; calls by dose curve).
In test [3] the target is Estrogen receptor (Homo sapiens) (UniProt P03372). Nature of the test: qHTS assay to identify small molecule antagonists of the estrogen receptor alpha (ER-alpha) signaling pathway (AID 743069; active = well fitted curve in the direction sought with a large enough effect in the signal ratio in the repeat runs, not every such curve was filed as active; the % refers to the signal ratio). The gist of the method: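 In this cell-based reporter format, GripTite HEK293 cells harbouring ER-alpha-UAS-bla were grown overnight with 2% charcoal-stripped FBS, dosed with DMSO-dissolved compounds, then challenged with 17beta-estradiol. After 18 hr at 37C, beta-lactamase activity was detected by FRET fluorescence.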
Estrogen receptor (Homo sapiens), sequence (P03372 whole entry, looked up): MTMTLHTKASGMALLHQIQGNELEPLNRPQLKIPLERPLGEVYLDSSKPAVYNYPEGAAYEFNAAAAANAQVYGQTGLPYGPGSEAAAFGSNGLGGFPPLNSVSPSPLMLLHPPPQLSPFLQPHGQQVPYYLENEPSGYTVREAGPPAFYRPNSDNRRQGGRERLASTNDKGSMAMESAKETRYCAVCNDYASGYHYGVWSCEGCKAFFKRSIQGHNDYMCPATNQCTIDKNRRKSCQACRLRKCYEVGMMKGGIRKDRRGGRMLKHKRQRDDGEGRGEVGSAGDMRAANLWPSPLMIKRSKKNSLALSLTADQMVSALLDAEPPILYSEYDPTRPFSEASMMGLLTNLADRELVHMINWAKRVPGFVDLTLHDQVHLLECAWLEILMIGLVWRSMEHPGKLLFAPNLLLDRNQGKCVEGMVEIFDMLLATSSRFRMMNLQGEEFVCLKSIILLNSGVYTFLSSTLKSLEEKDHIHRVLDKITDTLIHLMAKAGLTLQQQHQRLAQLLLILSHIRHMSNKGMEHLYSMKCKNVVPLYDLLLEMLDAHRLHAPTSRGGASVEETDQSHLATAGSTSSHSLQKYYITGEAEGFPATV

Test [4] is described as follows: qHTS assay to identify small molecule antagonists of the estrogen receptor alpha (ER-alpha) signaling pathway - cell viability counter screen (AID 743074; calls by dose curve; note: nearly all actives have a fitted effect of over 45% in size).
For test [5], the target named is Estrogen receptor (Homo sapiens) (UniProt P03372). Nature of the test: qHTS assay to identify small molecule agonists of the estrogen receptor alpha (ER-alpha) signaling pathway (AID 743075; calls by dose curve).
The target is the same in test [6]. Description: qHTS assay to identify small molecule agonists of the estrogen receptor alpha (ER-alpha) signaling pathway using the BG1 cell line (AID 743079). Note: nearly all actives have a fitted effect of over 20% in size. Note: potency is the fitted concentration of half-maximal effect.
Test [7] is described as follows: qHTS assay to identify small molecule antagonists of the estrogen receptor alpha (ER-alpha) signaling pathway using the BG1 cell line (AID 743080; calls by dose curve;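 note: BG1 cells stimulated with 17beta-estradiol alongside compound; series mostly up to about 70 µM; nearly all actives have a fitted effect of over 25% in size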). The gist of the method: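 Luminescence from a 4×ERE-luciferase reporter in BG1-Luc-4E2 cells served as read-out. Cells, pre-cultured 5 days in stripped-serum phenol-red-free medium, were exposed to compound with 17beta-estradiol co-stimulation for 21.5 h at 37 C.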

Test [8] in a line: qHTS assay to identify small molecule antagonists of the estrogen receptor alpha (ER-alpha) signaling pathway using the BG1 cell line - cell viability counter screen (AID 743081).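 Note: compound given together with 17beta-estradiol as the ER stimulus; series mostly up to about 70 µM; nearly all actives have a fitted effect of over 45% in size.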
A short description of test [9]: qHTS assay to identify aromatase inhibitors - cell viability counter screen (AID 743084).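 Note: cells stimulated with testosterone during compound exposure; nearly all actives have a fitted effect of over 55% in size.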
In test [10] the target is Aryl hydrocarbon receptor (Homo sapiens) (UniProt P35869). Description: qHTS assay to identify small molecule that activate the aryl hydrocarbon receptor (AhR) signaling pathway (AID 743085).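 For activation: HG2L7.5c1 human HepG2 liver cells with stably integrated DRE-driven firefly reporter; series mostly up to about 70 µM.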 Note: nearly all actives have a fitted effect of over 15% in size. Note: potency is the fitted concentration of half-maximal effect. Put shortly: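 Luminescence (ONE-Glo) from a dioxin-responsive-element luciferase reporter in HG2L7.5c1 HepG2 cells after 24 hr compound exposure at 37C; viability measured by CellTiter-Fluor fluorescence beforehand.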
Aryl hydrocarbon receptor (Homo sapiens), sequence (P35869 whole entry, looked up): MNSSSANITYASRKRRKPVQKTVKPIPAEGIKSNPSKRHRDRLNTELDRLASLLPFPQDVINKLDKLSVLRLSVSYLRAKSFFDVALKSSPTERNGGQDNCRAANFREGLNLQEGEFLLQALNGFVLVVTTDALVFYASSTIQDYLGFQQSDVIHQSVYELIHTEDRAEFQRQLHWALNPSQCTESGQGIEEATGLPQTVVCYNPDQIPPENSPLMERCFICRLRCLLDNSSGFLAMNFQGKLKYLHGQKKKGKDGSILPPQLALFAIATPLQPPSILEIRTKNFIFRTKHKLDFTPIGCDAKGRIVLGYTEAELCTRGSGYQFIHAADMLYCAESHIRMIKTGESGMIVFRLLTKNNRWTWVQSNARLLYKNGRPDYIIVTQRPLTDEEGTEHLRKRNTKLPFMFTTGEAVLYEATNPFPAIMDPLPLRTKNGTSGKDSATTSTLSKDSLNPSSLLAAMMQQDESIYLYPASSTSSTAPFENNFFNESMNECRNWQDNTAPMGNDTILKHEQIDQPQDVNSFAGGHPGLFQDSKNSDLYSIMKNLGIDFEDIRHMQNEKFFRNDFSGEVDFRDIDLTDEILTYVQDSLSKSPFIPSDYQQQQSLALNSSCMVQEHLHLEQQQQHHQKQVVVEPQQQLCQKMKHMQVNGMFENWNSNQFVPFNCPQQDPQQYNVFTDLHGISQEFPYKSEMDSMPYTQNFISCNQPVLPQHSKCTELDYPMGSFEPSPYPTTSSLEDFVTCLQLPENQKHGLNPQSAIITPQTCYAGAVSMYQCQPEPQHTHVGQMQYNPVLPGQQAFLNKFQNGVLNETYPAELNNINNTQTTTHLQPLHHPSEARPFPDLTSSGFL

Test [11] is described as follows: qHTS assay to identify small molecule that activate the aryl hydrocarbon receptor (AhR) signaling pathway - cell viability counter screen (AID 743086).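 Note: HepG2 liver cells carrying the AhR DRE luciferase reporter; series mostly up to about 70 µM; nearly all actives have a fitted effect of over 45% in size.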 Put shortly:
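HepG2-AhR-luc (HG2L7.5c1) cells, 4000/well, treated 24 h at 37 C with compound; viability measured as CellTiter-Fluor fluorescence after 30 min in the same wells as the luciferase read.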

Test [12] concerns the target Peroxisome proliferator-activated receptor gamma (Homo sapiens) (UniProt P37231). Nature of the test: qHTS assay to identify small molecule agonists of the peroxisome proliferator-activated receptor gamma (PPARg) signaling pathway (AID 743094; active = well fitted activation curve with a large enough effect in the signal ratio in the repeat runs, not every such curve was filed as active; the % refers to the signal ratio). Put shortly: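 Agonism was assessed in a beta-lactamase reporter system, HEK293H cells with a stably integrated UAS-bla construct under PPARg control; the 17 h treatment at 37C preceded a 1 h room-temperature FRET substrate read.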

The target is the same in test [13]. Nature of the test: qHTS assay to identify small molecule antagonists of the peroxisome proliferator-activated receptor gamma (PPARg) signaling pathway (AID 743191; calls by dose curve; note: series mostly up to about 63 µM; nearly all actives have a fitted effect of over 30% in size). The gist of the method: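 GeneBLAzer PPARg UAS-bla HEK293H cells, 5 h post-plating, exposed to compounds 17 h at 37C. LiveBLAzer B/G FRET substrate added for 1 h at room temperature; beta-lactamase reporter read by fluorescence intensity.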

Test [14] is described as follows: qHTS assay to identify small molecule antagonists of the peroxisome proliferator-activated receptor gamma (PPARg) signaling pathway - cell viability counter screen (AID 743194). Note: nearly all actives have a fitted effect of over 55% in size. The gist of the method:
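Cytotoxicity counter screen in PPARg-bla HEK293H cells, same wells as reporter assay. Compounds plus 50 nM rosiglitazone (final) for 17 h at 37 C, then viability read by CellTiter-Glo luminescence.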

Test [15] in a line: qHTS assay for small molecule agonists of the antioxidant response element (ARE) signaling pathway (AID 743202; active = well fitted activation curve with a large enough effect in the signal ratio in the repeat runs, not every such curve was filed as active; the % refers to the signal ratio). Put shortly:
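HepG2 ARE-bla cells; 16 h treatment at 37 C; FRET-based beta-lactamase fluorescence read after 2 h substrate incubation at room temperature.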

The nature of test [16]: qHTS assay for small molecule agonists of the antioxidant response element (ARE) signaling pathway - cell viability counter screen (AID 743203; calls by dose curve; note: nearly all actives have a fitted effect of over 55% in size). Put shortly:
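ATP content via CellTiter-Glo luminescence served as the viability measure. Cells: ARE-bla HepG2, 2,000 per well. Exposure: 16 hrs, 37C/5% CO2.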

Test [17] in a line: qHTS assay for small molecule activators of the heat shock response signaling pathway - cell viability counter screen (AID 743209). Note: nearly all actives have a fitted effect of over 50% in size. Put shortly: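 Compounds dissolved in DMSO were added to overnight-plated HSE-bla HeLa cells and left 5 h at 37 C. Cell viability was quantified by luminescence using CellTiter-Glo.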
Test [18] can be described thus: qHTS assay for small molecule activators of the heat shock response signaling pathway (AID 743210; active = well fitted activation curve with a large enough effect in the signal ratio in the repeat runs, with a control signal flat, not every such curve was filed as active; the % refers to the signal ratio;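 note: HeLa cells with beta-lactamase reporter driven by heat shock elements; series mostly up to about 63 µM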). Put shortly: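 Following overnight attachment, HSE-bla HeLa cells received test compounds for 5 h at 37 C; beta-lactamase activity was then detected via FRET substrate fluorescence.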
Test [19] is described as follows: qHTS assay to identify small molecule agonists of the peroxisome proliferator-activated receptor delta (PPARd) signaling pathway - cell viability counter screen (AID 743211). Note: nearly all actives have a fitted effect of over 55% in size. The gist of the method: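 Viability was measured as CellTiter-Glo luminescence (30 min, room temperature) in the same wells as the beta-lactamase readout. GeneBLAzer PPARd UAS-bla HEK293H cells received compound after 5 h plating and were incubated 17 h at 37 C.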

In a further test the target is Aromatase (Homo sapiens) (UniProt P11511). Description: qHTS assay to identify aromatase inhibitors (AID 743083).
Aromatase (Homo sapiens), sequence (P11511 whole entry, looked up): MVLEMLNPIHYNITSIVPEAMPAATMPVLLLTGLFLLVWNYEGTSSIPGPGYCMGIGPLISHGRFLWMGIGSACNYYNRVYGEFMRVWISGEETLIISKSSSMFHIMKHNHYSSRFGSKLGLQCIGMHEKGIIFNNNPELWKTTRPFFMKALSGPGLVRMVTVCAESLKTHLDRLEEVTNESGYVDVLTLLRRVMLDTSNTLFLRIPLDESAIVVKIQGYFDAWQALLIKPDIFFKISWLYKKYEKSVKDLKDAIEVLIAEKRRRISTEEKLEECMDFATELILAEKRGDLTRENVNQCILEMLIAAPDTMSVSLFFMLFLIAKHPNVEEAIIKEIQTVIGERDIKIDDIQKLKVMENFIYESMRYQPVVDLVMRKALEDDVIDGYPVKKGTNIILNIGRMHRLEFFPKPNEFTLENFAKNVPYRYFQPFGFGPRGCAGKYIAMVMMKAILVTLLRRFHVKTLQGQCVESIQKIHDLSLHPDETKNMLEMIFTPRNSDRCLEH

Peroxisome proliferator-activated receptor gamma (Homo sapiens), sequence (P37231 whole entry, looked up): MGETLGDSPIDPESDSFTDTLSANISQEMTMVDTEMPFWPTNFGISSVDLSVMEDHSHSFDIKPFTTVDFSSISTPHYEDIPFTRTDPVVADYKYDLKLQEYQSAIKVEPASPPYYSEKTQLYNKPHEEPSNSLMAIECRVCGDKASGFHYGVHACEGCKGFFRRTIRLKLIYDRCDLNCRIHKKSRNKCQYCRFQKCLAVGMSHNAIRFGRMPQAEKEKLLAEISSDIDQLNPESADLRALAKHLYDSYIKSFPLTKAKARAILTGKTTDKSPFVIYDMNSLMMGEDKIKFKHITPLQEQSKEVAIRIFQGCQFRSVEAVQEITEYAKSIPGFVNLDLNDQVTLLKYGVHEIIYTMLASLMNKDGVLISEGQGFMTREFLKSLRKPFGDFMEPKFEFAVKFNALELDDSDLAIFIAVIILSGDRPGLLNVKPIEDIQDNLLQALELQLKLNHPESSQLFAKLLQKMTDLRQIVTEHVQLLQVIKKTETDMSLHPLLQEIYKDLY

For `Cc1c(-c2ccccc2)oc2c(C(=O)OCCN3CCCCC3)cccc2c1=O`, the Potency entry in test [1], in [3], in test [4], in test [6], in test [8] and in [9] was “inactive” throughout. The Potency result in test [10], in test [12], in test [13], in test [14], in test [15] and in [16] was “inactive” each time. Besides, the Potency result in test [18] and in test [19] was “inactive” in each case. Further, the outcome in test [2], in test [5], in test [7], in test [11] and in [17] was inactive.

`CC1=C(CC(=O)O)c2cc(F)ccc2/C1=C\c1ccc(S(C)(=O)=O)cc1`: the Potency entry (in test [1]; in test [3]; in test [4]; in [6]; in test [8]; in the test with Aromatase (Homo sapiens)) was “inactive” in each case. Also, the Potency entry in test [9], in test [10], in test [14], in test [16], in [18] and in test [19] was “inactive” throughout. Further, the outcome in test [2], in test [5], in test [7], in [11] and in test [17] was inactive.

As for `FC(F)(F)c1ccccc1`, the Potency entry (in test [1]; in [3]; in test [6]; in [8]; in the test with Aromatase (Homo sapiens); in test [9]) was “inactive” in each case. Moreover, the Potency entry in [13], in test [14], in [16], in test [18] and in test [19] was “inactive” throughout. The call in test [2], in test [5], in test [7] and in test [11] was inactive.

As to `COc1nc(C)nc(NC(=O)NS(=O)(=O)c2ccccc2OCCCl)n1`, the Potency entry (in test [1]; in test [3]; in test [4]; in test [8]; with Aromatase (Homo sapiens); in test [9]) was “inactive” in each case. The Potency entry in test [12], in test [13], in test [14], in [15], in test [16] and in test [18] was “inactive” in each case. Besides, the Potency result in [19] was “inactive”. Moreover, the call in [2], in test [5], in test [7], in test [11] and in [17] was inactive.

For `O=C1CCCCCCCCCCC(=O)OCCO1`, the Potency result (in [1]; in test [3]; in test [6]; in test [8]; with Aromatase (Homo sapiens); in [9]) was “inactive” each time. Also, the Potency entry in [10], in [12], in test [13], in test [14], in test [15] and in test [16] was “inactive” throughout. The Potency entry in test [18] and in [19] was “inactive” throughout. For the same compound, the compound was classed as inactive in [2], in test [5], in test [11] and in test [17].

Regarding `C[C@]12C(=O)OC(=O)[C@H]1[C@H]1C=C[C@@H]2C1`, the Potency entry (in test [1]; in [3]; in test [4]; in test [8]; with Aromatase (Homo sapiens); in test [9]) was “inactive” in each case. Besides, the Potency result in [10], in test [12], in test [13], in test [14], in test [15] and in test [16] was “inactive” each time. Also, the Potency result in test [19] is “inactive”. In addition, the compound was classed as inactive in test [2], in test [5], in test [7], in [11] and in test [17].

As for `C=C(C)C(=O)OCCOP(=O)(O)O`, the Potency entry (in [1]; in [3]; in test [4]; in test [8]; in the test with Aromatase (Homo sapiens); in test [9]) was “inactive” each time. In addition, the Potency entry in test [12], in test [13], in test [14], in test [15], in test [16] and in test [19] was “inactive” throughout. For the same compound, the compound was classed as inactive in test [2], in test [5], in test [7], in [11] and in [17].

`O=C1N(c2ccccc2)c2ccccc2C1(Cc1ccncc1)Cc1ccncc1`: the Potency result (in test [1]; in test [3]; in test [6]; in test [8]; in the test with Aromatase (Homo sapiens); in test [9]) was “inactive” throughout. Besides, the Potency result in [10], in [12], in test [13], in test [14], in test [16] and in [19] was “inactive” each time. The call in test [2], in [5], in test [7], in test [11] and in test [17] was inactive.

Consider `Cc1cc2nc(N)sc2cc1C`, for which the Potency result (in [1]; in test [4]; in [8]; with Aromatase (Homo sapiens); in test [9]; in [12]) was “inactive” in each case. Besides, the Potency result in [13], in test [14], in test [15], in test [16], in test [18] and in test [19] was “inactive” throughout. Besides, the outcome in test [2], in test [11] and in [17] was inactive. Also, the Potency in [10] was 6.17 µM (active).

`CN1CCN(C2=Nc3cc(F)ccc3Cc3ccccc32)CC1`: in test [1], the Potency was 13.3 µM (active). For the same compound, the compound was called inactive in [2], in test [5], in test [7] and in test [17]. Further, the Potency entry (in test [3]; in [4]; in test [8]; with Aromatase (Homo sapiens); in [9]; in [12]) was “inactive” in each case. Further, the Potency result in test [13], in [14], in test [16] and in test [18] was “inactive” in each case.

Turning to `C=CC1CO1` (centres undefined), the Potency result (in test [1]; in test [4]; in test [8]; in the test with Aromatase (Homo sapiens); in test [9]; in test [10]) was “inactive” in each case. Besides, the Potency result in [12], in test [13], in test [14], in [15], in [16] and in test [18] was “inactive” throughout. Moreover, the Potency result in test [19] was “inactive”. For the same compound, the outcome in test [2], in test [11] and in test [17] was inactive.

With `COc1ccc(Nc2ccc(OC)cc2)cc1`, the Potency entry (in test [1]; in test [3]; in [4]; in [8]; in the test with Aromatase (Homo sapiens); in test [9]) was “inactive” throughout. In addition, the Potency entry in test [12], in [14], in [15], in test [16], in test [18] and in test [19] was “inactive” in each case. Also, the compound was classed as inactive in test [2], in [5], in test [11] and in test [17]. Besides, in [6], the Potency is 3.93 µM (active).

In the case of `CCCCNCCCC`, the Potency result (in test [1]; in test [4]; in test [8]; in the test with Aromatase (Homo sapiens); in test [9]; in test [10]) was “inactive” in each case. Also, the Potency result in test [12], in test [13], in test [14], in test [15], in [16] and in [18] was “inactive” each time. The Potency result in test [19] was “inactive”. Further, the call in test [2], in test [11] and in test [17] was inactive.

Regarding `CC(=O)N[C@@H](CC(C)C)C(=O)O`, the Potency result (in test [1]; in test [3]; in [4]; in test [8]; with Aromatase (Homo sapiens); in test [9]) was “inactive” throughout. The Potency entry in test [10], in test [12], in test [13], in test [14], in test [15] and in test [16] was “inactive” in each case. The Potency entry in test [18] and in test [19] was “inactive” each time. In addition, the result in test [2], in test [5], in test [7], in test [11] and in test [17] was inactive.

As for `CCCN(CCC)C(=O)C(CCC(=O)O)NC(=O)c1ccccc1` (centres undefined), the Potency result (in [1]; in test [4]; in test [8]; with Aromatase (Homo sapiens); in test [9]; in [10]) was “inactive” in each case. Besides, the Potency result in test [12], in [13], in test [14], in [15], in test [16] and in test [18] was “inactive” in each case. Also, in test [19], the Potency result is “inactive”. For the same compound, the compound was called inactive in test [2], in test [11] and in [17].
